Measurements reported in PubChem BioAssay (NCATS).
Values joined by “and” are separate entries in the source; they are usually repeats but may differ in a detail not shown here. Equal values may be shown once. Inconclusive results are not listed. Some compounds were tested as several samples or in several runs, with calls that do not always agree. Active and inactive are the calls of the source. Calls follow the shape of the dose curve; as a rule, active = well fitted cell-killing curve with a large enough effect; inconclusive = small, poorly fitted or top-dose-only effect, or effect the other way; inactive = flat fitted curve, though single readings scatter.

How the values were obtained:
Experiment in all cases: Primary qHTS to identify gynecologic anti-cancer compounds using libraries of approved drugs and bioactive compounds (AID 1345084); also: nearly all actives have a fitted effect of over 55% in size
CAOV3 = settings: Gynecologic cancer cell panel viability, ATPlite luminescence, 48 h; series mostly up to 57.5 µM
How it was run: (§1)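 Measured: luminescence after ATPlite addition (15 min, RT). Exposure: 48 h, 37 C, 5% CO2.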

Es-2 = settings: Gynecologic cancer cell panel viability, ATPlite luminescence, 48 h; series mostly up to 57.5 µM
How it was run: as §1

HeLa = settings: Gynecologic cancer cell panel viability, ATPlite luminescence, 48 h; series mostly up to 57.5 µM
How it was run: as §1

Hek293T = settings: Gynecologic cancer cell panel viability, ATPlite luminescence, 48 h, control line for the selectivity index; series mostly up to 57.5 µM
How it was run: as §1

JEG-3 = settings: Gynecologic cancer cell panel viability, ATPlite luminescence, 48 h; series mostly up to 57.5 µM
How it was run: as §1

OV90 = settings: Gynecologic cancer cell panel viability, ATPlite luminescence, 48 h; series mostly up to 57.5 µM
How it was run: as §1

PA-1 = settings: Gynecologic cancer cell panel viability, ATPlite luminescence, 48 h; series mostly up to 57.5 µM
How it was run: as §1

SKOV3 = settings: Gynecologic cancer cell panel viability, ATPlite luminescence, 48 h; series mostly up to 57.5 µM
How it was run: as §1

Tov-21-G = settings: Gynecologic cancer cell panel viability, ATPlite luminescence, 48 h; series mostly up to 57.5 µM
How it was run: as §1

CASKI = settings: Gynecologic cancer cell panel viability, ATPlite luminescence, 48 h; series mostly up to 57.5 µM
How it was run: as §1

Measured: Potency
Potency is read from the fitted curve at half-maximal effect.

COc1cc(Nc2ncc3c(n2)-c2ccc(Cl)cc2C(c2c(F)cccc2OC)=NC3)ccc1C(=O)O
28.2 µM (active) and inactive: OV90
active: CAOV3 31.6 µM
25.1 µM (active) and inactive: SKOV3
not listed: CASKI
inactive: all other assays above

COc1ccc(CCN2CCN(CCCc3ccccc3)CC2)cc1OC
not listed: CAOV3 | Tov-21-G
inactive: all other assays above

NS(=O)(=O)c1cc2c(cc1Cl)NC=NS2(=O)=O
not listed: OV90
inactive: all other assays above

N#CC[C@H](C1CCCC1)n1cc(-c2ncnc3[nH]ccc23)cn1
not listed: Es-2 | SKOV3 | Tov-21-G
inactive: all other assays above

COc1cc(Oc2ccnc3cc(OC)c(OC)cc23)ccc1NC(=O)NC(C)c1nccs1 (centres undefined)
not listed: CAOV3
inactive: all other assays above

Nc1nc2c(ncn2COCCO)c(=O)[nH]1
not listed: CASKI
inactive: all other assays above

CNC(=O)c1ccccc1Sc1ccc2c(/C=C/c3ccccn3)n[nH]c2c1
active: CAOV3 10 µM and 8.91 µM | CASKI 11.2 µM | Es-2 15.8 µM and 17.8 µM | HeLa 3.98 µM and 3.55 µM | Hek293T 10 µM and 12.6 µM | OV90 11.2 µM | Tov-21-G 11.2 µM

NCCCC(N)(C(=O)O)C(F)F (centres undefined)
not listed: CAOV3
inactive: all other assays above

N=c1nc(N2CCCCC2)cc(N)n1O
not listed: CAOV3 | CASKI
inactive: all other assays above

CN(C)c1ccc(Nc2nc(N)n(C(=O)c3c(F)cccc3F)n2)cc1
active: HeLa 12.6 µM
not listed: CAOV3
inactive: all other assays above

CCc1ccc(CCOc2ccc(CC3SC(=O)NC3=O)cc2)nc1 (centres undefined)
not listed: CAOV3
inactive: all other assays above

O=C(Nc1cccnc1)N1CCC(Cc2cccc(Oc3ccc(C(F)(F)F)cn3)c2)CC1
inactive: HeLa | PA-1

COc1cccc2cc(-c3nc(C4CCC(C(=O)O)CC4)n4ncnc(N)c34)[nH]c12 (centres undefined)
inactive: HeLa | JEG-3
active: Es-2 7.08 µM | OV90 7.94 µM | PA-1 3.16 µM | SKOV3 11.2 µM | Tov-21-G 3.55 µM

O=C(O)CCc1ccc(NCc2cccc(Oc3ccccc3)c2)cc1
inactive: CASKI | JEG-3

CC(C)(C)NCC(O)c1ccc(O)c(CO)c1 (centres undefined)
not listed: CAOV3 | SKOV3
inactive: all other assays above

Nc1ccc(S(=O)(=O)Nc2ccnn2-c2ccccc2)cc1
not listed: CAOV3 | SKOV3
inactive: all other assays above

Cc1ccnc(NS(=O)(=O)c2ccc(NC(=O)Nc3ccc(S(=O)(=O)Nc4nccc(C)n4)cc3)cc2)n1
not listed: CAOV3
inactive: all other assays above

CCCS(=O)(=O)Nc1ccc(F)c(C(=O)c2c[nH]c3ncc(Cl)cc23)c1F
inactive: CASKI | HeLa | Hek293T | JEG-3 | OV90

O=C(c1cc(Cc2n[nH]c(=O)c3ccccc23)ccc1F)N1CCN(C(=O)C2CC2)CC1
not listed: CAOV3 | SKOV3
inactive: all other assays above

COc1nc(-c2ccc3c(c2)OCO3)n(-c2ccc(NC(=O)CSc3ccccc3)cc2)n1
not listed: CAOV3 | HeLa
inactive: all other assays above

Cc1cn[nH]c1
not listed: CAOV3
inactive: all other assays above

O=C(NOC[C@H](O)CO)c1ccc(F)c(F)c1Nc1ccc(I)cc1F
inactive: CASKI | HeLa | Hek293T | JEG-3 | PA-1 | SKOV3

Cn1cnc2c(F)c(Nc3ccc(Br)cc3Cl)c(C(=O)NOCCO)cc21
active: OV90 1.58 µM
not listed: CAOV3 | Es-2 | Tov-21-G
inactive: all other assays above

S=C(NCc1ccc2c(c1)OCO2)N1CCN(c2ncnc3c2oc2ccccc23)CC1
inactive: HeLa | JEG-3 | PA-1 | Tov-21-G

OC(CN1CCC(Cc2ccc(F)cc2)CC1)c1ccc(Cl)cc1 (centres undefined)
not listed: CAOV3
inactive: all other assays above

O=C(O)COCCN1CCN(C(c2ccccc2)c2ccc(Cl)cc2)CC1 (centres undefined)
not listed: CAOV3
inactive: all other assays above

CN1CCN(CCCN2c3ccccc3Sc3ccc(C(F)(F)F)cc32)CC1
active: OV90 11.2 µM | SKOV3 14.1 µM
inactive: HeLa | JEG-3 | Tov-21-G
